The list is a sample of the results.
aSyn UTR act: Activators via SNCA 5'UTR binding, MLPCN | hit rate 7.1% among 300,000 | activity score, % (tested at 7.5 µM), hits read low | AID 1814, 2009 | alpha-synuclein 5'UTR reporter, activators screen; in the data active = activity score below about -60%
The depositor's hits bear a star.

SMILES	aSyn UTR act
CN(C)CCCN(C(=O)c1ccc(S(=O)(=O)N2CCc3ccccc32)cc1)c1nc2ccc(Cl)cc2s1	58
Cc1ccc(C(=O)CCC2CCCCC2=O)cc1 (stereo not drawn)	-151*
Cc1ccc(Nc2nc(C)c(CCC(C)C)c(=O)[nH]2)cc1	-94*
CC(C)=CCc1c(O)cc2c(=O)c3ccc(O)cc3oc2c1O	-141*
COc1ccccc1C1C=C(c2ccccc2)Nc2nnnn21 (stereo not drawn)	-84*
c1ccc(CCNc2ncnc3sccc23)nc1	-86*
CCOC(=O)NC1(Nc2ccc(C)cc2)Oc2ccccc2O1	-100*
CSc1nnc(NC(=O)c2ccco2)s1	-77*
O=C(CSc1ccc(-c2cccs2)nn1)c1cccs1	-68*
COc1ccccc1-c1cnn2c(NCc3ccccc3)cc(C)nc12	-75*
CCCCCC(=O)N[C@@H](c1ccccc1)[C@@H](O)C(=O)O[C@H]1C[C@@]2(O)[C@@H](OC(=O)c3ccccc3)C3[C@](C)(C(=O)[C@H](OC(C)=O)C(=C1C)C2(C)C)[C@@H](O)C[C@H]1OC[C@@]31OC(C)=O (stereo partly drawn)	87
COc1ccc(Br)cc1/C=N/Nc1cccc(C(=O)O)c1	-76*
COc1ccc(O)c(/C=N/NC(=O)c2ccc(OCc3cccc(Br)c3)cc2)c1	82
Cc1ccc2nsnc2c1NC(=S)NC(=O)c1ccco1	-94*
COc1ccc(-c2csc(Nc3ncccc3C)n2)cc1	-118*
CC(=O)c1ccc(N2CCN(C(=O)c3ccco3)CC2)c(F)c1	-98*
CCCCOc1ccc(-c2nc(SCC(N)=O)n[nH]2)cc1	-114*
CC(=O)c1cccc(OCc2cc(C(=O)N(C)Cc3cnccn3)no2)c1	-85*
O=C(Nc1cccc(-c2ccc(N3CCOCC3)nn2)c1)c1ccc([N+](=O)[O-])cc1	-99*
O=C(COc1ccc(F)cc1)Nc1ccc2c(c1)OCCO2	-144*
O=c1cc(COc2ccccc2[N+](=O)[O-])nc2sccn12	-83*
Cc1ccc2nc(-c3ccc(-c4ccccn4)s3)cn2c1	-111*
Cc1ccc(NC(=O)c2scc3c2CCCC3)cc1	-90*
COc1ccc(-c2nnn(Cc3ccccc3F)n2)cc1	-207*
Cc1cc(N/C=C/C(=O)c2ccc(Br)cc2)no1	-198*
SMILES	aSyn UTR act
CC(=O)c1cccc(NC(=O)CN2C=NS(=O)(=O)c3ccc(C)cc32)c1	-124*
Cc1csc(NC(=O)CSc2nsc(SCC(=O)Nc3nc(C)cs3)c2C#N)n1	-210*
CCc1nnc(NC(=O)C2Cc3ccccc3CN2S(=O)(=O)c2cccs2)s1 (stereo not drawn)	-105*
CCOC(=O)c1c(C)[nH]c(C(=O)NNC(=O)c2ccccc2)c1C	-67*
O=c1oc2c(-c3cccc(F)c3)cc(O)cc2s1	-79*
C=CCn1cccc(C(=O)Nc2ccc(C)cc2)c1=O	-133*
C/C(=C\c1ccccc1)C(=O)Nc1nccs1	-121*
CCOC(=O)c1cccc(NC(=O)c2ccc3c(c2)OCO3)c1	-126*
CCC(C)(C)c1nnc(NC(=O)c2cccc([N+](=O)[O-])c2)s1	-147*
C=CCn1c(SCc2c(C)noc2C)nc2ccccc2c1=O	80
COc1cccc(-c2cc(C(=O)NCCCn3ccnc3)c3ccccc3n2)c1	-70*
Clc1ccc(-n2nnc(-c3cccnc3Cl)n2)cn1	-130*
O=C(O)COc1ccc(/C=C/C(=O)c2ccc(C3CCCCC3)cc2)cc1	-115*
O=C(Nc1ccccn1)Nc1ccccc1[N+](=O)[O-]	-91*
COc1ccc(/C=N/Nc2ccccn2)cc1O	-145*
Cc1ccc(S(=O)(=O)Nc2cccc3cccnc23)cc1	63
Cc1ccc(CC(=O)Nc2ccc(Cl)cn2)cc1	-101*
Fc1ccc(CSc2nnc(-c3cccs3)o2)cc1	-88*
Cc1ccc(Nc2ncnc3c2oc2ccccc23)cc1	-114*
O=C(Nc1ccccn1)c1ccc2ccccc2c1O	-144*
CS(=O)(=O)c1ccc2nc(NC(=O)c3cccc(Cl)c3)sc2c1	-72*
CC(C)CC(=O)Nc1ccc2nn(-c3ccccc3)nc2c1	-178*
CN(C)c1ccc(C2Nc3ccccc3C(=O)N2CCCN2CCOCC2)cc1 (stereo not drawn)	-120*
O=C(c1ccc(COc2ccc(Cl)cc2Cl)o1)N1CCCC1	-63*
CCC(=O)Nc1cnc(NC(=O)c2cccc(F)c2)cc1C	-107*
SMILES	aSyn UTR act
COc1cc(C=O)ccc1OCCSc1ccc(Cl)cc1	-87*
Cc1nn(-c2ccccc2)c2sc(C(=O)N3CCOCC3)cc12	-87*
COc1cc(/C=C2\CCC/C(=C\c3ccc(O)c(OC)c3)C2=O)ccc1O	-394*
c1ccc(NC2=Nc3ccccc3CS2)cc1	-201*
COc1ccc2sc(NC(=O)CC(C)C)nc2c1	-120*
COc1ccc2cc(/C=N/NC(=O)c3ccc(CN(c4cccc(Cl)c4Cl)S(C)(=O)=O)cc3)c(Cl)nc2c1	67
CCOc1ccc(-c2cc(CCCC(=O)NCCc3ccc(OC)c(OC)c3OC)no2)cc1	57
c1ccc2sc(SCc3ccc(-c4nnco4)cc3)nc2c1	-156*
O=C(Oc1ccc(Cl)cc1)N1CCCCC1	-110*
Clc1ccc(-c2cn3c(n2)SCC3)cc1	-186*
Clc1cnc(N/N=C/c2cccs2)c(Cl)c1	-193*
O=C(Cc1cccs1)Nc1cccc(-c2nc3cc4ccccc4cc3[nH]2)c1	-92*
c1ccc(Nc2ccccc2Nc2ccccn2)nc1	-63*
COc1ccc(N2CCN(C(=O)C3(C)CC3(Cl)Cl)CC2)cc1 (stereo not drawn)	-82*
COc1ccccc1OCCNC(=O)c1ccc(Br)cc1	-106*
